Reference: PubChem BioAssay (NCATS)
Several values for one entry are separate records, joined by “and”; a condition that tells them apart may be missing. Equal entries are not always repeated. Inconclusive results are not listed. Where a call stands in place of a potency, no number is given. Activity calls are given as the source filed them. Unless noted, calls follow the shape of the dose curve; as a rule, active = well fitted curve in the direction sought with a large enough effect; inconclusive = small, poorly fitted or top-dose-only effect, or another doubt; inactive = no such curve, though single readings can be large; an effect the other way counts as inactive or inconclusive.

What was measured:
[1] = biological target: Alpha-galactosidase A (Homo sapiens) (UniProt P06280); assay: Counterscreen for Glucocerebrosidase Inhibitors: qHTS Assay for Human alpha-Galactosidase at pH 4.5 (AID 992)
Procedure, shortened: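 Concentration-response curves (0.7 nM to 77 uM final) were modeled with the Hill equation to give AC50. Reactions: 2 nM enzyme, 80 uM fluorogenic alpha-galactoside, pH 4.5 citric acid buffer, 20 min, room temperature.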

[2] = biological target: alpha-glucosidase (Oryza sativa, rice) (UniProt Q653V4); assay: Counterscreen for Glucocerebrosidase Inhibitors: qHTS Assay for Rice alpha-Glucosidase at pH 5.0 (AID 997)
Procedure, shortened: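 Rice alpha-glucosidase (4 nM final) with 400 uM 4-methylumbelliferyl-alpha-D-glucopyranoside in citrate buffer pH 5.0, 20 min at room temperature, stopped at pH 10; fluorescence 365/440 nm, compounds 0.7 nM–77 uM, AC50 from Hill fits.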

[3] = qHTS Assay for Lipid Storage Modulators (AID 1519; calls by dose curve); settings: Drosophila S3 cells, BODIPY lipid droplet/cell ratio, laser cytometry, cells loaded with oleic acid
Procedure, shortened: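 Cells seeded at 5,000 per well were treated with compounds over a concentration series and loaded with oleic acid (400 uM, as added). Lipid droplet fluorescence (488 nm excitation, 500-530 nm channel) was read by laser-scanning cytometry and normalized to 20 uM Triacsin C.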

[4] = Cell Viability - LYMP1-002 - Assay at 24 hr (AID 993)
Procedure, shortened: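 Cells plated 2500/well, 5 hr 37 C; compounds added, 24 hr 37 C; CellTiter-Glo added, 30 min RT; luminescence read. Tetraoctylammonium bromide positive control. Hill-equation AC50.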

[5] = biological target: DNA repair nuclease/redox regulator APEX1 (Homo sapiens) (UniProt P27695); assay: qHTS Validation Assay for Inhibitors of the Human Apurinic/apyrimidinic Endonuclease 1 (APE1) (AID 1705;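 also: TAMRA fluorescence gain over two minutes as APE1 cuts a quenched THF abasic duplex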)
Procedure, shortened: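 Substrate: 50 nM final fluorophore/quencher THF-abasic duplex. Enzyme preincubated with compounds 15 min, RT. Progress derived from fluorescence difference, third minus first kinetic read.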

[6] = Counterscreen for APE1 Inhibitors: Fluorescent Dye Displacement Validation Assay (AID 1707)
Procedure, shortened: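 Assay buffer: Tris-HCl pH7.5 with 50mM NaCl, 2 mM MgCl2, 0.01% Tween-20. Dye 250 nM, duplex 50 nM final. Readout: decrease in ThO endpoint fluorescence, 480 nm excitation, 540 nm emission.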

[7] = biological target: Endonuclease 4 (Escherichia coli (strain K12)) (UniProt P0A6C1); assay: Counterscreen for APE1 Inhibitors: qHTS Validation Assay for Inhibitors of Endonuclease IV (AID 1708)
Procedure, shortened: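 qHTS concentration-response format; LOPAC1280 tested under APE1-screen conditions. 2 nM enzyme, 15 min compound preincubation at RT, then 50 nM TAMRA/BHQ-2 abasic substrate; kinetic fluorescence read, three reads at 60 s intervals.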

[8] = qHTS for differential inhibitors of proliferation of Plasmodium falciparum line 3D7 (AID 1876); also: potency is read from the fitted curve at half-maximal effect
[9] = qHTS for differential inhibitors of proliferation of Plasmodium falciparum line W2 (AID 1883); settings: Potency: Plasmodium falciparum W2 proliferation inhibition;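 also: parasites grown with compound for 72 h before lysis and staining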; also: potency is read from the fitted curve at half-maximal effect
[10] = biological target: Ferritin light chain (Equus caballus) (UniProt P02791); assay: qHTS Validation Assay for Identification of Novel General Anesthetics (AID 2323)
Procedure, shortened: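 Normalized fluorescence response, scaled between free 1-AMA and 1-AMA/apoferritin complex, fitted to a four-parameter Hill equation for concentration-effect values. Binding mix: 10 uM horse-spleen apoferritin, 50% saturated 1-AMA in PBS; read 380/535 nm after 10 min.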

[11] = qHTS for differential inhibitors of proliferation of Plasmodium falciparum line D10 (AID 1877);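 also: parasites grown with compound for 72 h before DNA staining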
[12] = qHTS for differential inhibitors of proliferation of Plasmodium falciparum line HB3 (AID 1886); settings: Potency: Plasmodium falciparum HB3 proliferation inhibition;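 also: parasites grown with compound for 72 h before SYBR Green readout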; also: potency is read from the fitted curve at half-maximal effect
[13] = qHTS for differential inhibitors of proliferation of Plasmodium falciparum line 7G8 (AID 1815);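 also: parasite growth measured after three days of incubation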; also: potency is read from the fitted curve at half-maximal effect
[14] = qHTS for differential inhibitors of proliferation of Plasmodium falciparum line GB4 (AID 1816); settings: Potency: Plasmodium falciparum GB4 proliferation inhibition;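 also: parasite growth measured after 72 h incubation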
[15] = Cell Viability - LYMP2-024 (AID 988); also: nearly all actives have a fitted effect of over 60% in size
Procedure, shortened: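 Steps: seed 2500 cells/well, 5 hr 37 C; add compound, 24 hr 37 C; add CellTiter-Glo, 30 min room temperature; read luminescence. AC50 derived by Hill modelling of concentration-dependent ATP loss.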

[16] = Cell Viability - LYMP2-026 (AID 989);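 also: cells exposed to compound for 24 h at 37 °C; nearly all actives have a fitted effect of over 50% in size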
Procedure, shortened: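 Luminescent ATP signal (CellTiter-Glo, 30 min room temperature) measures viable lymphoblastoid cells after 24 hr compound treatment at 37 C. Decreased ATP reflects acute toxicity; AC50 values come from Hill-equation modeling.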

[17] = Cell Viability - LYMP1-002 - Assay at 40 hr (AID 994); also: nearly all actives have a fitted effect of over 60% in size
Procedure, shortened: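 Luminescent ATP signal served as the viability readout, with decreases taken as toxicity. Cells were treated with compounds across a concentration range for 40 hours at 37 C, and AC50 values came from standard Hill modeling.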

[18] = qHTS Assay for Identification of Small Molecule Inducers of Hypoxia Response (AID 2120; active = well fitted curve in the direction sought with a large enough effect in the signal ratio, with a control signal flat, not every such curve was filed as active; the % refers to the signal ratio)
Procedure, shortened: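 ME-180 HRE-bla cells plated in Opti-MEM/0.5% dialyzed FBS, rested 4-5 h, then dosed with compound titrations by pin tool. After 17 h at 37 degrees C, CCF4 dye loaded 2.5 h at RT; 460/530 nm ratio gave %Activity and AC50.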

[19] = measured here: cell count channel max response
[20] = measured here: lipid channel max response

DNA repair nuclease/redox regulator APEX1 (Homo sapiens), sequence (P27695 whole entry, looked up): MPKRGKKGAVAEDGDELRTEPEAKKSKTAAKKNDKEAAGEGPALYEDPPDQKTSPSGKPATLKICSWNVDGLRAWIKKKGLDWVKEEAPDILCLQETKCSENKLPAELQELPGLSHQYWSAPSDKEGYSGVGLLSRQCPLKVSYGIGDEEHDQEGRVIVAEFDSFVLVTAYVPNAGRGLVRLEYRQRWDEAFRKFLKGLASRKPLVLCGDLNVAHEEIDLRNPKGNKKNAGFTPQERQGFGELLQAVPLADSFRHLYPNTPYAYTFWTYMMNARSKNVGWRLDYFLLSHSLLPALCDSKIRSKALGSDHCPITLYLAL
Ferritin light chain (Equus caballus), sequence (P02791 2-175 limits assumed): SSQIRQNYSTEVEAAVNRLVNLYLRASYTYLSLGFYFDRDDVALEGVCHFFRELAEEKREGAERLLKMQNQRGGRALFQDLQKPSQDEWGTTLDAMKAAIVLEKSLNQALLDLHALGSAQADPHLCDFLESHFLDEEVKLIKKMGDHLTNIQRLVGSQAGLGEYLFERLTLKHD
Alpha-galactosidase A (Homo sapiens), sequence (P06280 whole entry, looked up): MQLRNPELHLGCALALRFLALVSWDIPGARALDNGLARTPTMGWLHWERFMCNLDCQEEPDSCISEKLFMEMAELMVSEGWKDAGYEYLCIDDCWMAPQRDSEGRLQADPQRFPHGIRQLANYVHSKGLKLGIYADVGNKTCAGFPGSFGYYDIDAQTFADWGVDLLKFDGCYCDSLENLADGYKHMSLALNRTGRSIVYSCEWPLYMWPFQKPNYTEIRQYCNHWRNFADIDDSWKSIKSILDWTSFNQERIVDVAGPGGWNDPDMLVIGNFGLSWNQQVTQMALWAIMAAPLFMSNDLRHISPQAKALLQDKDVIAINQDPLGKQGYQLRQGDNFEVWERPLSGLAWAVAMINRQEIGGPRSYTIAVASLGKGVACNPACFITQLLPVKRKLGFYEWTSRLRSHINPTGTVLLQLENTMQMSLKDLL

CCOC(=O)C1=C[C@@]2(CC)CCCN3CCc4c(n1c1ccccc41)[C@H]32
outcome [1]: inactive
outcome [2]: inactive
activity change, negative = inhibition ([3]; at 25.7 µM (top of the series)): -1.77% (inactive)
max response [3, 19]: -14.2%
max response [3, 20]: -15.3%

Cn1cnc([N+](=O)[O-])c1Sc1ncnc2nc[nH]c12
outcome [1]: inactive
outcome [4]: inactive
outcome [2]: inactive
outcome [5]: inactive
outcome [6]: inactive
outcome [7]: inactive
Potency [8]: 12.6 µM (active)
Potency [9]: 12.6 µM (active)
outcome [10]: inactive

CC(C)(Sc1ccc(CCN(CCCCC2CCCCC2)C(=O)NC2CCCCC2)cc1)C(=O)O
outcome [1]: inactive
outcome [2]: inactive
activity change, negative = inhibition ([3]; at 57.5 µM (top of the series)): -0.767% (inactive)
max response [3, 19]: 16.5%
max response [3, 20]: 13.3%
outcome [5]: inactive
outcome [6]: inactive
Potency [8]: inactive
Potency [11]: inactive
Potency [12]: inactive

Cc1[nH]c(=O)c(C#N)cc1-c1ccc2nccn2c1
outcome [1]: inactive
outcome [2]: inactive
activity change, negative = inhibition ([3]; at 57.5 µM (top of the series)): -1.62% (inactive)
max response [3, 19]: 25.3%
max response [3, 20]: 21.7%
outcome [5]: inactive
outcome [6]: inactive
outcome [7]: inactive
Potency [13]: inactive
Potency [14]: inactive
Potency [8]: inactive
Potency [12]: inactive
outcome [10]: inactive

Cc1[nH]c(=O)c(C#N)cc1-c1ccncc1
outcome [1]: inactive
outcome [2]: inactive
outcome [5]: inactive
outcome [6]: inactive
outcome [7]: inactive
Potency [13]: inactive
Potency [14]: inactive
Potency [8]: inactive
Potency [11]: inactive
Potency [9]: inactive
Potency [12]: inactive
outcome [10]: inactive

NC(N)=NC(=O)c1nc(Cl)c(N)nc1N
outcome [15]: inactive
outcome [16]: inactive
outcome [1]: inactive
outcome [4]: inactive
outcome [17]: inactive
outcome [2]: inactive
outcome [5]: inactive
outcome [7]: inactive

CC(C)(C)NCC(O)c1ccc(O)c(CO)c1 (configuration not stated)
activity change, negative = inhibition ([3]; at 57.5 µM (top of the series)): 0.332% (inactive) and 5.35% (inactive)
max response [3, 19]: 11.9% and -13.2%
max response [3, 20]: 15.4% and -7.47%
outcome [5]: inactive
outcome [6]: inactive
outcome [7]: inactive
outcome [10]: inactive

CC(C)NCC(O)COc1ccc(COCCOC(C)C)cc1 (configuration not stated)
outcome [1]: inactive
outcome [2]: inactive
outcome [6]: inactive
outcome [7]: inactive
Potency [8]: inactive
Potency [11]: inactive
Potency [12]: inactive
outcome [10]: inactive

Nc1nc2c(ncn2COCCO)c(=O)[nH]1
outcome [1]: inactive
outcome [2]: inactive
outcome [5]: inactive
outcome [6]: inactive
outcome [7]: inactive
Potency [13]: inactive
Potency [14]: inactive
Potency [8]: inactive
Potency [11]: inactive
Potency [12]: inactive
outcome [10]: inactive

Cc1cn[nH]c1
outcome [1]: inactive
outcome [2]: inactive
outcome [6]: inactive
outcome [7]: inactive
Potency [13]: inactive
Potency [14]: inactive
Potency [8]: inactive
Potency [11]: inactive
Potency [9]: inactive
Potency [12]: inactive
outcome [10]: inactive

Cc1ccccc1C(OCCN(C)C)c1ccccc1 (configuration not stated)
outcome [5]: inactive
outcome [6]: inactive
outcome [7]: inactive
Potency [13]: 3.98 µM (active)
Potency [11]: inactive
Potency [9]: 0.708 µM (active)
outcome [10]: inactive

O=NN(CCCl)C(=O)NCCCl
outcome [1]: inactive
outcome [2]: inactive
outcome [5]: inactive
outcome [6]: inactive
Potency [13]: inactive
Potency [14]: inactive
Potency [8]: inactive
Potency [9]: inactive
Potency [12]: inactive
outcome [10]: inactive

CC(C[N+](C)(C)C)OC(N)=O (configuration not stated)
outcome [5]: inactive
outcome [6]: inactive
outcome [7]: inactive
Potency [13]: inactive
Potency [14]: inactive
Potency [8]: inactive
Potency [11]: inactive
Potency [12]: inactive
outcome [10]: inactive

CCCC(CCC)C(=O)O
outcome [15]: inactive
outcome [16]: inactive
outcome [1]: inactive
outcome [4]: inactive
outcome [17]: inactive
outcome [2]: inactive
activity change, negative = inhibition ([3]; at 57.5 µM (top of the series)): 7.45% (inactive)
max response [3, 19]: 23.9%
max response [3, 20]: 36.2%
outcome [5]: inactive
outcome [6]: inactive
outcome [7]: inactive
outcome [18]: inactive
outcome [10]: inactive

CNC[C@H](O)c1cccc(O)c1
outcome [1]: inactive
outcome [2]: inactive
activity change, negative = inhibition ([3]; at 57.5 µM (top of the series)): 0.239% (inactive)
max response [3, 19]: 20.5%
max response [3, 20]: 21.2%
outcome [5]: inactive
outcome [6]: inactive
outcome [7]: inactive
Potency [13]: inactive
Potency [14]: inactive
Potency [8]: inactive
Potency [11]: inactive
Potency [9]: inactive
Potency [12]: inactive
outcome [10]: inactive

NNCCc1ccccc1
outcome [1]: inactive
outcome [2]: inactive
outcome [5]: inactive
outcome [6]: inactive
outcome [7]: inactive
Potency [11]: inactive
outcome [10]: inactive

C1COC(NC(C2CC2)C2CC2)=N1
outcome [1]: inactive
outcome [2]: inactive
activity change, negative = inhibition ([3]; at 25.7 µM (top of the series)): -4.99% (inactive)
max response [3, 19]: 3.69%
max response [3, 20]: -12.8%
outcome [5]: inactive
outcome [6]: inactive
outcome [7]: inactive
Potency [13]: 7.94 µM (active)
Potency [9]: 14.1 µM (active)
Potency [12]: 10 µM (active)
outcome [10]: inactive

O=C1CCc2cc(OCCCCc3nnnn3C3CCCCC3)ccc2N1
outcome [1]: inactive
outcome [2]: inactive
activity change, negative = inhibition ([3]; at 57.5 µM (top of the series)): -9.74% (inactive)
max response [3, 19]: -20.7%
max response [3, 20]: -27.2%
outcome [5]: inactive
outcome [6]: inactive
Potency [13]: 14.1 µM (active)
outcome [10]: inactive
